# PubChem BioAssay (NCATS)
# Records with an inconclusive call do not appear. Entries that show only a call come without a potency. A number with no mark means an inactive call. The source made the active and inactive calls. The call rests on the fitted dose curve.
# Assay: Cytotoxicity counterscreen for inhibitors of SARS-CoV-2 cell entry (AID 1645845); further: nearly all actives have a fitted effect of over 50% in size
# Conditions: cell viability (SARS-CoV-2 entry assay cells); series mostly up to 57.1 µM; activity change, negative = cytotoxicity: at the top concentration
# How it was run: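 Counterscreen run in the same HEK293-ACE2 line as the pseudotyped-particle entry assay, without particles. Viability after 48 h at 37 C was read as ATP luminescence, scaled between cell-containing and cell-free wells.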
SMILES,"activity change, negative = cytotoxicity",Potency,outcome
c1ccc(-c2nc[nH]c2-c2ccccc2)cc1,-4.82%,,
Cn1c(=O)c2[nH]cnc2n(C)c1=O,,inactive,
NS(=O)(=O)c1ccc(Cl)c(S(N)(=O)=O)c1,,,inactive
c1ccc2sc(SSc3nc4ccccc4s3)nc2c1,-5.13% [at 27.1 µM],,
COc1c2occc2cc2ccc(=O)oc12,,inactive,
COc1ccc2cc([C@H](C)C(=O)O)ccc2c1,,inactive,
CC(C)(Oc1ccc(Cl)cc1)C(=O)OCCCOC(=O)C(C)(C)Oc1ccc(Cl)cc1,2.09%,,
CN1C(=O)OC(C)(C)C1=O,,,inactive
OCCc1ccccc1,,,inactive
O=C(O)CCCCCCCC(=O)O,,,inactive
CCCCCCCCCCC[C@@H](C[C@@H]1OC(=O)[C@H]1CCCCCC)OC(=O)[C@H](CC(C)C)NC=O,,,inactive
Nc1nc(=O)n([C@@H]2CS[C@H](CO)O2)cc1F,,,inactive
NC(N)=NS(=O)(=O)c1ccc(N)cc1,,,inactive
O=c1cc(O)c(Cl)c[nH]1,,,inactive
Clc1cccc(Cl)c1NC1=NCCN1,,,inactive
Cc1cc(O)cc2c1O[C@](C)(CCC[C@H](C)CCC[C@H](C)CCCC(C)C)CC2,-0.567%,,
CC(=O)OCC[N+](C)(C)C,1.82%,,
CCO/C([O-])=N/c1c[n+](N2CCOCC2)no1,-9.29%,,
NCCNCCNCCNCCN,,,inactive [at 11.3 µM]
CC(=O)Nc1c(I)cc(I)c(C(=O)O)c1I,-0.869%,,
NC(=O)c1cc[n+](CC2=C(C(=O)[O-])N3C(=O)[C@@H](NC(=O)Cc4cccs4)[C@H]3SC2)cc1,,,inactive
Cc1cc(O)cc(C)c1Cl,,,inactive
CCOC(=O)c1ccc(OCCN2C[C@H](O)[C@@H](O)[C@H](O)[C@H]2CO)cc1,,,inactive
